Artemis inh: inhibitors of human Artemis endonuclease activity; Q96SD1; recombinant Artemis, quenched FAM hairpin cleavage fluorescence; inhibition, % at 10 µM; 30,000 tested, 0.78% active;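 active = at 10 µM dose, at least 30% inhibition, measured as corrected fluorescence normalized to stimulator and neutral control wells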
Target sequence (Q96SD1 whole entry, looked up): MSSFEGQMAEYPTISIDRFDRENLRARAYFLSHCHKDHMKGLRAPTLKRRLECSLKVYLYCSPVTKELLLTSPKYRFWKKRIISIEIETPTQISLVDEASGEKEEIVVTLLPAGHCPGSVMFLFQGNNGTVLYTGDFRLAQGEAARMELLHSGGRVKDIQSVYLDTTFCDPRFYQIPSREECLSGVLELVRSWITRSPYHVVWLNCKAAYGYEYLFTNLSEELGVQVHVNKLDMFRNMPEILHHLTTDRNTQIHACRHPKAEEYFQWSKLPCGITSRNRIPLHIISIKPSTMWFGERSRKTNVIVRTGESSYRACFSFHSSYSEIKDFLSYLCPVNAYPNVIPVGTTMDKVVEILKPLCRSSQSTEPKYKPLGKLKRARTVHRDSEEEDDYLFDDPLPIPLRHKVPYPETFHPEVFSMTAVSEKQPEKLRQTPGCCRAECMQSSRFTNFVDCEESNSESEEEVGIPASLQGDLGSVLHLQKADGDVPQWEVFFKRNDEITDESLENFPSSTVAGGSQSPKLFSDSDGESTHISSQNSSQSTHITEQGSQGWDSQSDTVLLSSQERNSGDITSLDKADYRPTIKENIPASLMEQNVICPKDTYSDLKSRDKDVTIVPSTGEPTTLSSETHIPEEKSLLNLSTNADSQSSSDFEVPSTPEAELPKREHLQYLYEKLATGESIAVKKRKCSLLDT
Hits are given with their value; 0 = inactive. The sample as a whole holds a higher share of hits than the screen did.

SMILES | Artemis inh
COc1ccc(CCn2c(C)c(C(C)=O)c3cc(OC(=O)c4ccco4)ccc32)cc1OC | 0
O=[N+]([O-])CC(=Nc1ccc(Cl)cc1)N/N=C\c1oc(O)c2ccccc12 | 34.8
CC(C)(C)OC(=O)N1CCC[C@H]1c1nnc(SCc2ccccc2F)o1 | 0
CC(=O)N(/N=C1\Sc2ccccc2C1=O)c1cccc(C)c1 | 36.0
CCCCCCn1cnc2c(c1=O)c1nc3ccccc3nc1n2Cc1cccs1 | 0
O=C(Nc1ccc(N2CCCCC2)cc1)c1ccc(F)cc1 | 0
COc1ccc(-c2csc(NC(=O)C3CCCCN3S(=O)(=O)c3ccccc3)n2)cc1 (centres undefined) | 0
Brc1ccc(-c2cnnc(N3CCCC3)n2)cc1 | 0
O=C(Nc1ccccc1Sc1ccccc1)c1ccccc1F | 0
Cc1nc(CS(=O)(=O)c2ccc(Cl)cc2)cc(Sc2ccc(Cl)cc2)n1 | 0
CCN(CC)CCN1C(=O)C(=O)/C(=C(/O)c2ccc(OC)cc2)C1c1ccco1 (centres undefined) | 0
Brc1ccc2nc3c(n2c1)CCCC3 | 0
CC(C)(C)c1cc(/C=N/NC(=O)Cc2nc3ccccc3[nH]2)cc(C(C)(C)C)c1O | 31.7
CCCn1c2ccccc2c2nnc(SC(CC)C(=O)Nc3cc(C)on3)nc21 (centres undefined) | 0
COc1ccc(-c2ccc(C#N)c(SCC(=O)Nc3sc4c(c3C#N)CCC4)n2)cc1 | 0
Oc1ccc2ccccc2c1/C=N/c1nc2c(s1)CCCC2 | 62.5
COc1ccc(C(=O)CSc2nnc(CNc3nc(-c4ccccc4)cs3)n2C)cc1 | 0
CCOC(=O)CSc1cc(=O)n(C)c2cc(Cl)ccc12 | 0
Cc1ccc(-n2c(C)nnc2SCC(=O)Nc2ccccc2)cc1 | 0
Cc1nnc(NC(=O)Cn2cnc3c2c(=O)n(C)c(=O)n3C)s1 | 0
COc1cccc(-c2nnc(SCC(=O)N3CCOCC3)o2)c1 | 0
Oc1c(Br)cc(Br)cc1/C=N/c1nc2c(s1)CCCC2 | 0
CSc1nnc2c3cc(C)ccc3n(Cc3ccccc3)c2n1 | 37.3
COc1ccccc1-c1cn(S(=O)(=O)c2ccc(F)cc2)nc1N | 0
O=C1CC(C2CCCO2)C(=O)N1Cc1ccccc1 (centres undefined) | 0
SMILES | Artemis inh
Cc1cc(/C=N/n2cnnc2)c(C)n1-c1ccccc1 | 0
COC(=O)c1ccc(CSc2nc3ccc(C)cc3[nH]2)o1 | 0
COc1cccc(C(=O)Oc2cc(-c3ccccc3)no2)c1 | 0
Cc1csc(NC(=O)Cc2c[nH]c3ccccc23)n1 | 0
CNc1nc(-c2c[nH]c3ccccc23)cs1 | 38.4
CCC(=O)Nc1cc(C)c(NC(=O)c2ccccc2OC)cn1 | 0
Cc1cc(C)c2cc(CN(CCO)Cc3nnnn3Cc3ccc(F)cc3)c(=O)[nH]c2c1 | 0
CCOc1cc(-c2ccc(N)c(OCC)c2)ccc1N | 0
CCCOc1ccc(N)cc1N | 31.0
CCCOc1ccc(-c2nnc(N)s2)cc1 | 0
N#CC1=C(N)Oc2cc(Nc3ccccc3)ccc2C1c1ccncc1 (centres undefined) | 0
CCO/C(C)=N/n1c2nc3ccccc3nc2c2c(=O)n(C3CCCC3)c(C)nc21 | 0
O=C(CCSc1nnc(-c2ccncc2)o1)Nc1ccccc1Cl | 0
Cc1ccc(S(=O)(=O)N2CCc3ccccc3C2CN2C(=O)c3ccccc3C2=O)cc1 (centres undefined) | 0
c1ccc(-c2nc(N3CCOCC3)c3ccccc3n2)nc1 | 0
Cc1nc2c(c(=O)n1CCC1=CCCCC1)c1nc3ccccc3nc1n2/N=C/c1ccco1 | 41
COc1ccc2c3c(cccc13)N(C)N=C2C | 58.0
COC(=O)c1ccccc1OC(=O)c1ccc(Br)o1 | 0
c1ccc(-c2cn3c(n2)CCC3)cc1 | 0
CCOC(=O)C1CCN(S(=O)(=O)c2c(C)n[nH]c2C)CC1 | 0
Cc1noc(NC(=O)c2ccccc2)c1C#N | 0
C/C(CCc1ccc2c(c1)OCO2)=N\N=C(/N)SC1CC(=O)N(c2ccccc2F)C1=O (centres undefined) | 0
Cc1cc(C)c(C(N)=O)c(Nc2cccc3ccccc23)n1 | 34
CCOc1ccc2[nH]c(=O)c(CN(CC3CCCN3CC)C(=O)NCc3ccccc3)cc2c1 (centres undefined) | 0
O=C(CCC1CCCC1)NC1CCCCC1 | 0
SMILES | Artemis inh
c1ccc(-c2nc(N3CCCCCC3)c3ccccc3n2)nc1 | 78.2
COC(=O)C1=C(C)NC(=O)NC1c1cccc(OC)c1OCc1ccccc1 (centres undefined) | 0
Cc1cc(=O)[nH]c(SCC(=O)c2c(N)n(C)c(=O)n(C)c2=O)n1 | 0
N#Cc1c(N)n(CCNC(=O)c2ccc(Cl)cc2)c2nc3ccccc3nc12 | 0
CC/C(C)=C1\SC(N2CCOCC2)=NC1=O | 0
O=c1oc2ccccc2n1CSc1nc2ccccc2s1 | 0
CCCSc1cc(N2CCOCC2)nc(-c2ccccc2Cl)n1 | 0
O=C(Nc1cccc2nsnc12)c1ccc2c(c1)OCO2 | 0
Cc1ccc(C(=O)N2CCN(C3c4cccc5cccc(c45)C3NS(=O)(=O)c3ccccc3)CC2)cc1 (centres undefined) | 0
Cc1ccc(C(=O)Nc2onc(C)c2C#N)cc1 | 0
CCC(C)n1c(NC(=O)c2ccccc2)c(C#N)c2nc3ccccc3nc21 (centres undefined) | 38.6
CCC(c1nnnn1Cc1ccco1)N(CCc1ccccc1)Cc1cc2cc(C)ccc2[nH]c1=O (centres undefined) | 0
c1ccc(-c2nc3c(ccc4ccccc43)[nH]2)nc1 | 44
C=CCOC(=O)C(C#N)c1nc2ccccc2nc1N1CCN(c2ccccc2OC)CC1 (centres undefined) | 0
O=C(Nc1cccc2nsnc12)c1ccc(-c2cccc(Cl)c2)o1 | 46.1
COc1ccc(C)cc1-n1c(N)c(C#N)c(C#N)c1-c1ccc(OC)c(OC)c1OC | 0
COc1cccc(/C=N/n2c(C)nc3ccccc3c2=O)c1O | 0
COc1cccc(COc2ccccc2C2Nc3ccc(Br)cc3C(=O)N2NC(=O)c2ccncc2)c1 (centres undefined) | 0
Cc1[nH]c2ccccc2c1C(c1ccccn1)c1c(C)[nH]c2ccccc12 | 0
CCOC(=O)/C(C#N)=C1/C=Cc2ccccc2N1CC | 0
Cc1cc(C)c(C(N)=O)c(Nc2ccc3c(c2)OCCO3)n1 | 0
COc1ccc(N/C(N)=N/c2nc(CSc3ccc(C)cc3)cc(=O)[nH]2)cc1 | 0
CCC(=O)N(C)/C=C1\Sc2ccccc2C1=O | 0
COc1ccc(-c2nnc(SCC(=O)Nc3sc4c(c3C#N)CCC4)n2CC2CCCO2)cc1 (centres undefined) | 42
C=CCSC(=C(C#N)C#N)c1cc2c([nH]1)CCCC2 | 0
SMILES | Artemis inh
CN(Cc1ccccc1)c1nc2c(c(=O)[nH]c(=O)n2C)n1CCOc1ccccc1 | 0
CCn1c(SCC(=O)Nc2sc3c(c2C#N)CCCC3)nnc1-c1ccco1 | 0
OCCOCCn1c2ccccc2c2ccccc21 | 0
COc1ccccc1N1CCN(C(=O)c2c(-c3ccccc3Cl)noc2C)CC1 | 0
Cc1ccc(C)n1-c1sccc1C(=O)O | 32.8
CCc1nc(NCCCCCO)c2nnn(Cc3ccccc3F)c2n1 | 0
CCOC(=O)c1c(O)c2ccccc2n(-c2ccccc2)c1=O | 0
CCOC(=O)CSC1=C(C#N)C(C)C2=C(CCCC2=O)N1 (centres undefined) | 0
O=C(CCc1nc2ccccc2[nH]1)Nc1ccc2c(c1)OCO2 | 0
Cc1cc(C)c2cc(CN(Cc3ccc4c(c3)OCO4)Cc3nnnn3Cc3ccco3)c(=O)[nH]c2c1 | 40

Screening data as filed in PubChem.
